Reference: PubChem BioAssay (NCI)
Compounds without any hit were thinned out: in the full panel of roughly 79,000, 15% have a hit. Activity calls are given as the source filed them. No stated cut-off is given here; in the data, active means growth inhibition above about 70%; inactive means the rest.

Key:
[1] = NCI Yeast Anticancer Drug Screen. Data for the rad50 strain (AID 155);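 further: 0% = growth of vehicle-only cultures of the same strain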; conditions: S. cerevisiae rad50 strain growth inhibition; at 50.0 µM; hits give high values
Method in brief: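 Inhibition values express reduced yeast growth in compound-treated cultures relative to vehicle-treated controls.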

[2] = NCI Yeast Anticancer Drug Screen. Data for the mec2-1 strain (AID 157); conditions: S. cerevisiae mec2-1 strain, at 50.0 µM, hits give high values
Method in brief: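 Mutant yeast (mec2-1) grown with compound; growth inhibition relative to vehicle control reported.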

[3] = NCI Yeast Anticancer Drug Screen. Data for the sgs1 mgt1 strain (AID 161);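 further: 0% = growth of cultures given vehicle only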; conditions: S. cerevisiae sgs1 mgt1 strain, at 50.0 µM, hits give high values
Method in brief: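 This yeast growth screen uses a strain with defined DNA-repair lesions; compound-treated growth is compared with vehicle-treated growth.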

[4] = NCI Yeast Anticancer Drug Screen. Data for the cln2 rad14 strain (AID 165);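 further: 0% = growth equal to vehicle treated cultures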; conditions: S. cerevisiae cln2 rad14 strain, at 50.0 µM, hits give high values
Method in brief: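 Readout is yeast growth inhibition versus vehicle-treated controls, using a strain with cln2 and rad14 alterations exposed to compound.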

[5] = NCI Yeast Anticancer Drug Screen. Data for the bub3 strain (AID 167); conditions: S. cerevisiae bub3 mutant strain, at 50.0 µM, hits give high values
Method in brief: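 Steps: expose the mutant yeast strain to compound; grow alongside vehicle-treated cultures; measure growth; express inhibition against the vehicle cultures.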

[6] = NCI Yeast Anticancer Drug Screen. Data for the mlh1 rad18 strain (AID 175); conditions: S. cerevisiae mlh1 rad18 strain growth inhibition; at 50.0 µM; hits give high values
Method in brief: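 Genetically defined yeast (DNA repair-deficient) exposed to compounds; growth inhibition determined relative to vehicle.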

Measured: growth inhibition

CCC1(/C=C/C(C)C)C(=O)NC(=S)NC1=O
inactive: [1] -0.75% | [2] 4.55% | [3] -0.8% | [4] 0.85% | [5] 0.05% | [6] 2.8%

Cc1ccc(S(N)(=O)=O)cc1
inactive: [1] 22% | [2] -5.05% | [3] 5.8% | [4] -8.25% | [5] 12.8% | [6] 18.8%

CCOP(=O)(OCC)/C(C#N)=C/c1ccc(OC)cc1
inactive: [1] 2.9% | [2] -1.8% | [3] -11.4% | [4] 11.7% | [5] 11.1% | [6] -1.05%

O=C1C=CC2(C=C1)CCN=c1c(O)c3c(c(O)c12)=NC=N3
inactive: [1] 15.5% | [2] 7.55% | [3] 8.5% | [4] 29.2% | [5] 11.9% | [6] -4.5%

C1CN([PH+](N2CC2)N2CC2)CCO1.C1CN([PH+](N2CC2)N2CC2)CCO1.[Cl][Pt][Cl]
inactive: [1] 5.3% | [2] 26.6% | [3] 10% | [4] -8.85% | [5] -3.35% | [6] 22.7%

Oc1cccc(/C=N\NC(=S)NC2CN3CCC2CC3)c1 (stereo not given)
inactive: [1] 2.85% | [2] -5.9% | [3] -5.85% | [4] -4.45% | [5] 7.1% | [6] -12.8%

CC(Cc1cccc2c1Nc1ccccc1S2)N(C)CCO (stereo not given)
inactive: [1] -60.2% | [2] -40.5% | [3] -28.6% | [4] -5.25% | [5] -25.4% | [6] -30.1%

CCOC(=O)c1cc2c(cn1)[nH]c1ccccc12
inactive: [1] 41.2% | [2] 34.2% | [3] 43.4% | [4] 0% | [5] 26.9% | [6] 16.8%

CCOC(OC1=C(C#N)CCCC1)C(C)[Se]c1ccccc1 (stereo not given)
inactive: [1] 63% | [2] 25.2% | [3] 54.2% | [4] 41.9% | [5] 50.4% | [6] 34%

C=COC(N)=O
inactive: [1] 0.8% | [2] -2.7% | [3] 5.05% | [4] -0.9% | [5] 0.05% | [6] -8.15%

[Cl][Hg][Cl].c1ccc(N=P(c2ccccc2)(c2ccccc2)c2ccccc2)cc1
active: [1] 99.7% | [2] 99.8% | [3] 99.8% | [4] 99.5% | [5] 99.3% | [6] 99.6%

C[N+]12CCC34C5=CC(=O)C(=O)C=C5[N+]5(C)C(=O)CC6OCC=C(C1)C(CC32)C6C45 (stereo not given)
inactive: [1] -2% | [2] -22.1% | [3] 4.65% | [4] 10.9% | [5] 11.7% | [6] 0.7%

C=CC1CC=CCC1 (stereo not given)
inactive: [1] -7.1% | [2] -5.2% | [3] 9.15% | [4] -25.2% | [5] -0.55% | [6] -11.9%

OC1NC2CC3NC(O)C(O)NC3CC2NC1O (stereo not given)
inactive: [1] -16.6% | [2] -4.25% | [3] 12.7% | [4] 22.9% | [5] 16.1% | [6] 11.4%

COc1cc2c(cc1O)CC1c3c(cc(O)c(OC)c3-2)CCN1C (stereo not given)
inactive: [1] 1.55% | [2] -8.45% | [3] -10.8% | [4] -15.8% | [5] -26.1% | [6] 2.85%

[CH3][Sn]([CH3])([Br])[CH2]CCBr
inactive: [4] 48.5%
active: [1] 84.2% | [2] 88.1% | [3] 89.2% | [5] 95% | [6] 96.5%

CCOP(C)(=O)C(N)Cc1ccc(OC)c(OC)c1 (stereo not given)
inactive: [1] -39.6% | [2] -59.5% | [3] -40.1% | [4] -16.4% | [5] 1.1% | [6] -34.5%

CCOP(=O)(OCC)O/N=C(/C#N)c1ccccc1
inactive: [1] 11.3% | [2] -6.4% | [3] 18.4% | [4] -0.35% | [5] -7.45% | [6] -1%

N.N.N.N.N.O=[N+]([O-])[O-].[Co+3].[O-][Cl+3]([O-])([O-])[O-]
inactive: [1] -13.7% | [2] 4.6% | [3] -10.5% | [4] -3.15% | [5] -4.45% | [6] -7.75%

NC(=O)NC(O)C(Cl)(Cl)Cl (stereo not given)
inactive: [1] -12.1% | [2] -33.9% | [3] -24.9% | [4] -42% | [5] -32.6% | [6] -29.4%

[CH-]=C([CH2-])C.[Ni][Br].c1ccc([PH+](c2ccccc2)c2ccccc2)cc1
inactive: [1] 35.5% | [2] 2.9% | [3] 26.6% | [4] -8.85% | [5] -4.6% | [6] -1.75%

CCOP(N)(=O)SC (stereo not given)
inactive: [1] -11.1% | [2] 8% | [3] -11.8% | [4] -12.8% | [5] -7.45% | [6] 23.6%

CNc1cccc2ccccc12
inactive: [1] -3.3% | [2] -14.1% | [3] -54.5% | [4] -36.5% | [5] -28.6% | [6] -0.35%

O=C(Nc1ccccc1)N(C1=NCC(CI)S1)c1ccc(F)cc1F (stereo not given)
inactive: [1] 18.3% | [2] 6.75% | [3] -6.95% | [4] 7.7% | [5] 2.95% | [6] -40.1%

Cc1ccccc1NC(N)=S
inactive: [1] 27.6% | [2] 9.15% | [3] -8.2% | [4] 1.55% | [5] 5.4% | [6] 15.7%

CCC[CH2][Sn]([Cl])([Cl])[CH2]CCC.c1ccncc1
active: [1] 95.5% | [2] 97.5% | [3] 98.2% | [4] 98.3% | [5] 98.2% | [6] 98%

O=C(O)C(F)(F)F.O=C(O)C(F)(F)F.[C-]#[O+].[Ru].c1ccc([PH+](c2ccccc2)c2ccccc2)cc1.c1ccc([PH+](c2ccccc2)c2ccccc2)cc1
inactive: [1] 1.5% | [2] 22.2% | [3] 21.9% | [4] -7.45% | [5] -14.9% | [6] 14.3%

CCC(OC(=O)C1C(C=C(C)C)C1(C)C)c1cc2c(cc1Cl)OCO2 (stereo not given)
inactive: [1] -8.05% | [2] -19.1% | [3] -7.3% | [4] -13.3% | [5] -10.7% | [6] -20.8%

O=C1NCN(c2ccccc2)C12CCN(CCCS(=O)(=O)c1ccccc1)CC2
inactive: [1] -22.4% | [2] -13.6% | [3] -9.55% | [4] -22.6% | [5] 3.5% | [6] -18%

O=C(O)C(O)c1ccc(Cl)cc1 (stereo not given)
inactive: [1] 17.7% | [2] -0.65% | [3] -14.8% | [4] -15.1% | [5] 16.1% | [6] 11.2%

CC(=O)C1CCC2C3CC=C4CC(OOS(=O)c5ccc(C)cc5)CCC4(C)C3CCC12C (stereo not given)
inactive: [1] 43.2% | [2] 20.1% | [3] 46.2% | [4] -31.4% | [5] 22.4% | [6] 24.1%

O=C(Nc1ccccc1)Nc1ccc(N(CCCl)CCCl)cc1
inactive: [1] 21.8% | [2] 18.6% | [3] 10.8% | [4] 13.5% | [5] 13.7% | [6] 31.8%

CCCCC[As](=O)(O)O
inactive: [1] 12.2% | [2] -6.4% | [3] 1.2% | [4] -5.6% | [5] 4.3% | [6] 7.95%

NC(Cc1ccc2c(c1)OCO2)c1ccccc1 (stereo not given)
inactive: [1] -0.1% | [2] 9.05% | [3] 3.25% | [4] -27.3% | [5] 0.45% | [6] 4.45%

CCCCCCCCCCCCCCCC(=O)OCC1OC(OC)C2NP(=O)(N(CCCl)CCCl)OC1C2O (stereo not given)
inactive: [1] 35.4% | [2] -13.3% | [3] -40.4% | [4] -20.9% | [5] 66.7%
active: [6] 73%

Cc1cc(F)ccc1[As](=O)(O)O
inactive: [1] -0.55% | [2] -1.95% | [3] -3.25% | [4] -17.9% | [5] 5% | [6] 3.25%

CC(=O)OC1CC2(O)C3CCC4CC(O)CCC4(C)C3CCC2(C)C1C1=CC(=O)OC1 (stereo not given)
inactive: [1] -11.1% | [2] -19.9% | [3] -9.9% | [4] -6.4% | [5] -32.4% | [6] -1.75%

CC[C@@H](C)C(=O)O[C@H]1[C@H](O)[C@H]2[C@@H](CN3C[C@@H](C)CC[C@H]3[C@@]2(C)O)[C@@H]2C[C@]34O[C@]5(O)[C@@H](OC(=O)[C@@](C)(O)CC)CC[C@@]3(C)[C@@H]5[C@@H](OC(C)=O)[C@@H](OC(C)=O)[C@H]4[C@@]21O
inactive: [1] 11.8% | [2] -15.3% | [3] 0.75% | [4] -4.3% | [5] 8.75% | [6] 7.35%

CS(=O)(=O)c1ccc(COP(N)(=O)N(CCCl)CCCl)cc1 (stereo not given)
inactive: [1] 17.1% | [2] -8.05% | [3] -0.95% | [4] 11.3% | [5] -4.2% | [6] 17.7%

CCCCNC(=O)C(Cl)Cl
inactive: [1] 20.2% | [2] 5.4% | [3] 8.65% | [4] 2.4% | [5] -14.8% | [6] 13.9%
